The entries come from a sample that favours hits as a whole.
Shiga inhibitor: blocks Shiga toxin action in Vero cells | Vero cells, Shiga toxin protein synthesis inhibition reporter | hit rate 9.2% among 290,000 | inhibition, % at 38.7 µM; in the data active = inhibition mostly above about 28%, no sharp cut-off; inactive = mostly below about 43%; also: 0% is about no effect
LmPK inhibitor: inhibitors of Leishmania mexicana pyruvate kinase. Q27686. purified LmPK, Kinase-Glo ATP luminescence, 1 h. Potency, µM (highest dose often 57.5 µM), inactives show top-dose activity change, negative = inhibition, actives largely listed as inhibitors. hit rate 0.37% among 290,000. AID 1721; active = well fitted curve in the direction sought with a large enough effect; inconclusive = small, poorly fitted or top-dose-only effect, or another doubt; inactive = no such curve, though single readings can be large; an effect the other way counts as inactive or inconclusive; also: potency is read from the fitted curve at half-maximal effect; % is scaled to controls: 0 for no effect and ±100 for the full control effect
Target sequence (Q27686 whole entry, looked up): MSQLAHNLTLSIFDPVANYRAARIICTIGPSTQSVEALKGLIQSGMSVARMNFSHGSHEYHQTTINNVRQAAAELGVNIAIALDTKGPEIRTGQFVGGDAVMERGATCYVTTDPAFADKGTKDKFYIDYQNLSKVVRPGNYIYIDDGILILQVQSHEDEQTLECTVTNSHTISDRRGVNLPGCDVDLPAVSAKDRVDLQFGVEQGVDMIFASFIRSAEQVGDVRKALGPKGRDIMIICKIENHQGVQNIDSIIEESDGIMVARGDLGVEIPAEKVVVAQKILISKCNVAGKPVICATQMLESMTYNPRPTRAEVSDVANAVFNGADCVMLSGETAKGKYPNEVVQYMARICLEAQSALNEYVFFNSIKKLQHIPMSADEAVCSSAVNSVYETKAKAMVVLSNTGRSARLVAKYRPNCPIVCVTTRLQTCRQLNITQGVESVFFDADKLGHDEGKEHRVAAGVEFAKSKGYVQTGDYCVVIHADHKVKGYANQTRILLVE
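Pyruvate kinase activity monitored as ATP production (luciferase luminescence). Conditions: 0.1 nM enzyme, 0.5 mM PEP, 0.1 mM ADP, 1 h, RT; normalized against uninhibited and no-enzyme wells.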
TbPYK inhibitor: T. brucei pyruvate kinase inhibition | TbPYK enzyme, Kinase-Glo Plus ATP luminescence, 45 min | Potency, µM (series often up to 76.8 µM), for inactives: top-dose activity, negative = inhibition, usual class: inhibitors | hit rate 0.12% among 410,000 | AID 624173; active = well fitted curve in the direction sought with a large enough effect; inconclusive = small, poorly fitted or top-dose-only effect, or another doubt; inactive = no such curve, though single readings can be large; an effect the other way counts as inactive or inconclusive; also: potency is read from the fitted curve at half-maximal effect; % is scaled to controls: 0 for no effect and ±100 for the full control effect; nearly all actives have a fitted effect of over 50% in size
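Quantitative HTS: titrated library compounds versus trypanosomal pyruvate kinase in TEA buffer (pH 7.2) containing KCl, MgCl2, BSA and Tween-20. Reactions were initiated with ADP, 130 uM final. Kinase-Glo Plus luminescence was read after 45 min at RT.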
CHX counter-1: affects cycloheximide protein synthesis inhibition readout, counter-screen. cell reporter, cycloheximide protein synthesis inhibition counterscreen. AID 2314. hit rate 12% among 300,000. max response, %; in the data active = max response mostly above about 13%, no sharp cut-off; inactive = mostly below about 14%; also: read at 38.3 µM for the half of the compounds with a filed dose; 0% is about no effect
SARS PLpro yeast: blocks SARS-CoV papain-like protease in a yeast assay. S. cerevisiae expressing SARS-CoV PLpro, growth rescue. Potency, µM (series often up to 32.9 µM), for the others: at the top dose activity, positive = growth rescue, most hits filed as activators. hit rate 0.19% among 330,000. AID 485353; also: potency is read from the fitted curve at half-maximal effect; 0% is about no effect; nearly all actives have a fitted effect of over 55% in size
NS1 function inh: blocks influenza NS1 protein function; Potency, µM (top dose mostly 46.1 µM), for inactives: at the top dose activity, positive = more growth; hit rate 0.4% among 270,000; also: potency is read from the fitted curve at half-maximal effect; actives are rising curves; nearly all actives have a fitted effect of over 50% in size
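Read-out: OD600 growth recovery of NS1-expressing budding yeast. Cells grown overnight at 30C in -URA glucose medium, washed, resuspended and diluted 1:100 in 2% galactose assay medium, pH 6.0. Same strain lacking NS1 served as positive control.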
CHX counter-2: counter-screen for Shiga toxin inhibitors: cycloheximide protein synthesis block; AID 2318; Cycloheximide counterscreen, protein synthesis reporter, Shiga toxin assay; hit rate 3% among 510; shares compounds with Shiga inhibitor; Potency, µM (doses to about 38.3 µM), for inactives: top-dose activity (activation), usual class: activators; also: potency is read from the fitted curve at half-maximal effect; 0% is about no effect
Starred values were filed as active, the others as inactive; ? = inconclusive; / = no result given; + = active, no number. Unless noted, calls follow the shape of the full dose curve.

SMILES	Shiga inhibitor	LmPK inhibitor	TbPYK inhibitor	CHX counter-1	SARS PLpro yeast	NS1 function inh	CHX counter-2
Cc1cc(NC(=O)CSc2nc3ccsc3c(=O)n2Cc2ccccn2)n[nH]1	65*	-7%	-14%	12	-3%	15%	1%
CCC(=O)N1CCN(c2ccc(NC(=O)c3ccc(Br)o3)cc2)CC1	22*	-3%	-16%	3	0%	-8%	7%
O=C(NC1=NCCS1)c1sc2cc(Cl)cc(Cl)c2c1Cl	9	-3%	-2%	-3	-27%	-7%	/
COc1ccc(-c2cc(NC=O)c3ncc(-c4cccc(C(=O)NCCN(C)C)c4)n3c2)c(OC)c1	/	/	-1%	/	/	/	/
Cc1cc(Cl)ccc1NC(=O)CN1CCC(C(O)(c2ccccc2)c2ccccc2)CC1	122*	6%	0%	-5	-6%	-21%	-2%
COc1cc(/C=C(\C#N)C(=O)N2CCOCC2)ccc1OCc1ccccc1	40	8%	-3%	3	0%	-5%	/
O=C(CCN1CCN(Cc2ccccc2)CC1)Nc1ccc(OCc2ccccc2)cc1	-7	9%	1%	-3	-13%	-10%	/
CCn1ccc(C(=O)NC2=NCCS2)n1	31*	0%	2%	17	-14%	1%	6%
CCN(CC)S(=O)(=O)c1ccc(C(=O)NCCc2ccccn2)cc1	45*	-1%	-2%	11	-2%	/	3%
C=CCOC(=O)C1=C(C)OC(N)=C(C(=O)OCC)C12C(=O)N(CC(N)=O)c1ccccc12 (stereo unspecified)	33*	0%	2%	6	3%	-1%	-2%
CCOC(=O)Cc1csc(NC(=O)CSc2ncnc3c2cnn3-c2ccc(OC)cc2)n1	81*	-8%	1%	19	2%	-8%	?
Cc1ccc2[nH]c(=O)c(CN(CCCN3CCOCC3)C(=O)Nc3ccc(Cl)cc3)cc2c1	48*	0%	-2%	9	4%	-10%	0%
Cc1nc2ccccn2c1C(=O)N/N=C/c1ccc(F)cc1	49	3%	-1%	-2	19%	-2%	/
CCCn1c(=O)c2sccc2n2c(CCCC(=O)NC3CCCCC3)nnc12	/	/	1%	/	/	/	/
COc1ccc(C(=O)C[n+]2ccc(N(C)C)cc2)cc1	11	1%	-11%	2	0%	-2%	/
CCc1ccc(NC(=O)c2cnc(N3CCN(c4ccccn4)CC3)c3ccccc23)cc1	50*	-6%	-18%	13	-2%	/	2%
CN(CC(=O)O)Cc1c(O)c(Cl)cc(Cl)c1Cl	/	/	/	/	/	-3%	/
Cc1ccc(CSC(Nc2ccc(F)cc2)=C(C#N)C#N)cc1	21*	1%	-15%	1	-2%	-6%	0%
CC1CC(C)CN(C(=O)C(NS(=O)(=O)c2ccc(Br)s2)c2ccccc2)C1 (stereo unspecified)	+	2%	-6%	9	-42%	-27%	1%
CCC(C(=O)OC)n1nnc2sc(-c3ccccc3)cc2c1=O (stereo unspecified)	/	/	-2%	/	/	/	/
O=C1N=C(N2CCOCC2)S/C1=C\c1ccncc1	-3	-8%	-2%	18	2%	-1%	/
CCc1ccccc1NC(=O)Cn1nnc(-c2cccs2)n1	49*	-1%	-1%	-4	2%	6%	0%
CCC(C)NCC(=O)Nc1ccc(-c2nc3cc(NC(=O)CNC(C)CC)ccc3o2)cc1 (stereo unspecified)	19	-5%	-8%	-4	-3%	-3%	/
CSc1nc(C)c2cc(C)oc2n1	71*	-8%	-1%	-3	3%	-15%	-2%
Cc1nn(C2CCCCC2)c(N)c1-c1ccccc1	33*	-4%	-16%	-2	-4%	-21%	3%
Cc1nnc(NC(=O)CSc2ccc(-c3ccc(Cl)cc3)nn2)s1	30*	5%	4%	12	1%	/	0%
O=C(Nc1ccc(O)cc1)/C(=C\C=C\c1ccccc1)NC(=O)c1ccccc1	30*	0%	3%	3	0%	10%	1%
